This is part of a sample that, as a whole, favours compounds with a hit. Of some 79,000 tested, about 15% had one in any assay. Calls of active or inactive are those of the source. Cut-off read from the data, not from the text of the source: active = growth inhibition above about 70%; inactive = the rest.
Assays:
[1] = NCI Yeast Anticancer Drug Screen. Data for the rad50 strain (AID 155);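 note: 0% = growth of vehicle-only cultures of the same strain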; conditions: S. cerevisiae rad50 strain growth inhibition, hits give high values
Procedure, shortened: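 Yeast carrying a defined DNA repair defect were exposed to test compounds, and growth was compared with vehicle-treated controls to give percent inhibition.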

[2] = NCI Yeast Anticancer Drug Screen. Data for the mec2-1 strain (AID 157); conditions: S. cerevisiae mec2-1 strain, hits give high values
Procedure, shortened: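 Strain: mec2-1 (DNA repair/cell cycle alteration). Compound exposure, then growth measured; inhibition expressed relative to vehicle.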

[3] = NCI Yeast Anticancer Drug Screen. Data for the sgs1 mgt1 strain (AID 161);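 note: 0% = growth of cultures given vehicle only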; conditions: S. cerevisiae sgs1 mgt1 strain, hits give high values
Procedure, shortened: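 Test agents were incubated with a DNA-repair-mutant yeast strain. Growth was then read and compared against vehicle-treated controls.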

[4] = NCI Yeast Anticancer Drug Screen. Data for the cln2 rad14 strain (AID 165);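 note: 0% = growth equal to vehicle treated cultures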; conditions: S. cerevisiae cln2 rad14 strain, hits give high values
Procedure, shortened: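 Compounds are applied to the cln2 rad14 yeast strain, and growth is then compared with that of vehicle-treated cultures to give inhibition.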

[5] = NCI Yeast Anticancer Drug Screen. Data for the bub3 strain (AID 167); conditions: S. cerevisiae bub3 mutant strain, hits give high values
Procedure, shortened: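 Compounds were applied to a genetically altered yeast strain carrying a cell-cycle control defect. Growth inhibition was scored against vehicle-treated controls.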

[6] = NCI Yeast Anticancer Drug Screen. Data for the mlh1 rad18 strain (AID 175); conditions: S. cerevisiae mlh1 rad18 strain growth inhibition, hits give high values
Procedure, shortened: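 Read-out is yeast growth inhibition, calculated against vehicle-only controls. The compound was applied to a strain engineered with DNA damage repair alterations.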

[7] = at 5.0 µM (retest, dose inferred, filed as 0.5)
[8] = at 50.0 µM (retest, dose inferred, filed as 5.0)

Measured: growth inhibition

Cc1c(-c2ccc(C(=N)N)cc2)oc(-c2ccc(C(=N)N)cc2)c1C
active: [1]; [7] 88% | [1]; [8] 98% | [1]; at 50.0 µM 89% | [2]; [7] 84% | [2]; [8] 98% | [2]; at 50.0 µM 90% | [3]; [7] 92% | [3]; [8] 99% | [3]; at 50.0 µM 88.1% | [4]; [7] 80% | [4]; [8] 96% | [4]; at 50.0 µM 89% | [5]; [7] 87% | [5]; [8] 99% | [5]; at 50.0 µM 86% | [6]; [7] 90% | [6]; [8] 97% | [6]; at 50.0 µM 84.5%

CC12C(=O)OC(=O)C1C1c3ccccc3C2c2ccccc21 (stereo not given)
active: [1]; [7] 71% | [1]; [8] 99% | [1]; at 50.0 µM 89.7% | [2]; [7] 82% | [2]; [8] 99% | [2]; at 50.0 µM 89.5% | [3]; [8] 90% | [3]; at 50.0 µM 89.3% | [4]; [8] 95% | [4]; at 50.0 µM 86.8% | [5]; [8] 90% | [5]; at 50.0 µM 89.5% | [6]; [7] 76% | [6]; [8] 99% | [6]; at 50.0 µM 88%
inactive: [3]; [7] 26% | [4]; [7] 51% | [5]; [7] 54%

CC1(C)CC(=O)C2=C(C1)Nc1ccccc1CC2c1c[nH]c2ccccc12 (stereo not given)
active: [1]; [8] 77% | [2]; [8] 85% | [4]; [8] 82% | [6]; [8] 84%
inactive: [1]; [7] -6% | [1]; at 50.0 µM -7.2% | [2]; [7] -1% | [2]; at 50.0 µM 3.35% | [3]; [7] -8% | [3]; [8] 68% | [3]; at 50.0 µM 5.35% | [4]; [7] -62% | [4]; at 50.0 µM 52.2% | [5]; [7] -4% | [5]; [8] 68% | [5]; at 50.0 µM 10.8% | [6]; [7] 0% | [6]; at 50.0 µM 0%

CCCCOC(=O)c1cnc[nH]c1=O
inactive: [1]; [7] 3% | [1]; [8] 17% | [1]; at 50.0 µM 0.5% | [2]; [7] 2% | [2]; [8] 3% | [2]; at 50.0 µM -2.65% | [3]; [7] 0% | [3]; [8] 8% | [3]; at 50.0 µM 8.15% | [4]; [7] 4% | [4]; [8] 3% | [4]; at 50.0 µM 10.4% | [5]; [7] -5% | [5]; [8] 14% | [5]; at 50.0 µM 3.55% | [6]; [7] 24% | [6]; [8] 12% | [6]; at 50.0 µM 8.65%

CNC1C(O)C(NC)C2OC3(O)C(=O)CC(C)OC3OC2C1O (stereo not given)
active: [1]; at 50.0 µM 84.1% | [2]; at 50.0 µM 89.8% | [4]; at 50.0 µM 83.7% | [5]; at 50.0 µM 86.3% | [6]; at 50.0 µM 86.7%
inactive: [1]; [7] -7% | [1]; [8] 6% | [2]; [7] 1% | [2]; [8] -19% | [3]; [7] -7% | [3]; [8] -1% | [3]; at 50.0 µM 9.05% | [4]; [7] 17% | [4]; [8] 23% | [5]; [7] -1% | [5]; [8] -9% | [6]; [7] -27% | [6]; [8] -30%

NC(=O)c1ccc[n+](CC(=O)Nc2ccc(Cl)cc2)c1
inactive: [1]; [7] 2% | [1]; [8] -3% | [1]; at 50.0 µM 5.6% | [2]; [7] -9% | [2]; [8] -4% | [2]; at 50.0 µM -1.35% | [3]; [7] -5% | [3]; [8] -28% | [3]; at 50.0 µM -7.2% | [4]; [7] -1% | [4]; [8] -6% | [4]; at 50.0 µM -57.3% | [5]; [7] 0% | [5]; [8] -11% | [5]; at 50.0 µM 31% | [6]; [7] 11% | [6]; [8] 4% | [6]; at 50.0 µM -13.9%

O=C(Nc1nnc(-c2ccccc2)s1)c1cc(=O)c2cc(Cl)ccc2o1
inactive: [1]; [7] -3% | [1]; [8] 45% | [2]; [7] 0% | [2]; [8] 58% | [3]; [7] -3% | [4]; [7] 6% | [4]; [8] 62% | [5]; [7] 4% | [6]; [7] 2%
active: [1]; at 50.0 µM 99.3% | [2]; at 50.0 µM 99.7% | [3]; [8] 78% | [3]; at 50.0 µM 99.5% | [4]; at 50.0 µM 98.8% | [5]; [8] 77% | [5]; at 50.0 µM 99.4% | [6]; [8] 71% | [6]; at 50.0 µM 98.9%

O=c1c(Cl)nsnc1Cl
active: [1]; [7] 100% | [1]; [8] 100% | [1]; at 50.0 µM 99.6% | [2]; [7] 100% | [2]; [8] 100% | [2]; at 50.0 µM 99.7% | [3]; [7] 100% | [3]; [8] 100% | [3]; at 50.0 µM 99.6% | [4]; [7] 99% | [4]; [8] 100% | [4]; at 50.0 µM 98% | [5]; [7] 100% | [5]; [8] 100% | [5]; at 50.0 µM 99.7% | [6]; [7] 99% | [6]; [8] 100% | [6]; at 50.0 µM 99.4%

CC1=C(C(=O)Nc2ccc(C)cc2C)C(c2cccc([N+](=O)[O-])c2)C(C(=O)Nc2ccc(C)cc2C)=C(C)N1
inactive: [1]; [7] -17% | [1]; [8] 50% | [1]; at 50.0 µM 28.6% | [2]; [7] 12% | [2]; at 50.0 µM 38.5% | [3]; [7] -4% | [3]; [8] 47% | [3]; at 50.0 µM 33% | [4]; [7] 10% | [4]; [8] 42% | [4]; at 50.0 µM 36.6% | [5]; [7] 14% | [5]; [8] 69% | [5]; at 50.0 µM 37.2% | [6]; [7] 4% | [6]; [8] 44% | [6]; at 50.0 µM 41.1%
active: [2]; [8] 74%

O=[N+]([O-])c1ncn(C2OC(CO)C(O)C2O)c1S (stereo not given)
inactive: [1]; [7] -5% | [1]; [8] -3% | [1]; at 50.0 µM -2.85% | [2]; [7] 2% | [2]; [8] -8% | [2]; at 50.0 µM 24.6% | [3]; [7] -1% | [3]; [8] -3% | [3]; at 50.0 µM 14.6% | [4]; [7] -3% | [4]; [8] -5% | [4]; at 50.0 µM 66.1% | [5]; [7] -12% | [5]; [8] -14% | [5]; at 50.0 µM 1.15% | [6]; [7] -6% | [6]; [8] -8% | [6]; at 50.0 µM 8.05%
